Test results from PubChem BioAssay AID1239 (SRMLSC, 2008).
The whole screen tested about 190,000 compounds, of which about 3,100 (1.6%) were called active. The full list was thinned out, with actives kept by preference. Values without a mark were called inactive. No stated cut-off is given here; in the data, active means fold change above about 3.3; inconclusive means no clear call, values can overlap the other calls; inactive means below that.

Experiment: NF-kB upregulation, human neuronal cells – cell-based, HTS, primary screen (AID 1239)
Conditions: NF-kB reporter expression, at 12.5 µM, active compounds read high
`COc1ccc(-n2nc3c(c2NC(=O)c2ccc(N4C(=O)CCC4=O)cc2)CSC3)cc1` showed a fold change of 1.2. For `CN1CCNC(=O)C1CC(=O)N1CC=C(c2ccc(F)cc2)CC1` (centres undefined), the fold change was 1.04. For `CC(=O)Nc1cccc(C(=O)Nc2nc(C)cs2)c1`, the fold change was 1.22. `Cc1ccc(-c2nc3ccccc3[nH]2)cc1NC(=O)c1sc2ccccc2c1Cl` showed a fold change of 0.76. For `CCOC(=O)N1CCN(C(=O)CSc2nc(C)nc3c2c(=O)n(C)c(=O)n3C)CC1`, the fold change was 0.96. In the case of `CCn1nnnc1SCC(=O)c1ccc(C)cc1C`, the fold change is reported as 3.65 (active). Compound `Cc1ccc2nc(COc3ccc(N(C)S(=O)(=O)c4ccccc4)cc3)cc(=O)n2c1` has a fold change of 1.11. With `Cc1ccccc1NC(=O)Cn1c(=O)n(CC2CCCO2)c(=O)c2ccccc21` (centres undefined) the fold change was 0.98. For `COCCNC(=O)/C(C#N)=C/c1nc(N(C)C)n(-c2ccc(F)cc2)c1Cl`, the fold change was 1.11. Work on `CCOc1cc(NC(=O)CCl)c(OCC)cc1NC(C)=O` yielded a fold change of 2.72. For `N=C(N)SCc1cccc2ccccc12`, the fold change was 0.88. Work on `CCOC(=O)c1ccc(NC2Nc3cc(C)nn3S2)cc1` (centres undefined) yielded a fold change of 1.14. `COc1ccc(C(=O)CSc2nnnn2C)c(OC)c1` gave a fold change of 1. `CCCCCC(=O)Nc1ccc(C(=O)N/N=C/c2ccc([N+](=O)[O-])cc2)cc1` showed a fold change of 1.05. Work on `Cc1nc2cc(NC(=O)NCc3ccccc3)ccc2o1` yielded a fold change of 1.54. For `CCc1ccc2c(c1)C1(NN=C(c3ccccc3)S1)C(=O)N2` (centres undefined), the fold change was 4.48 (active). Work on `O=C(CCC1CCCN(Cc2ccc(O)c(Cl)c2)C1)NCc1ccccc1F` (centres undefined) yielded a fold change of 1.07. Compound `CCc1c(C)sc(NC(=O)/C=C/c2ccc3c(c2)OCO3)c1C(=O)OC` has a fold change of 1.05. Compound `CN(NC(=O)c1ccccc1F)c1nc(C(F)(F)F)nc2ccccc12` has a fold change of 1.67. In the case of `COCCNC(=S)N1CCC(NC(=O)C23CC4CC(CC(C4)C2)C3)CC1`, the fold change is reported as 0.98. For `CCOc1cc(NC(=S)NCCCN(C)C)c(OCC)cc1NC(=O)C1CC1`, the fold change was 0.96. `O=C(Nc1ccn(Cc2ccc(F)cc2)n1)c1ccncc1` showed a fold change of 1.08. In the case of `Cc1ccc(-c2nn(-c3cccc(F)c3)cc2CNCCc2ccncc2)o1`, the fold change is reported as 0.82. `O=C(O)CCn1c(SCc2cc(=O)n3ccccc3n2)nc2ccsc2c1=O` gave a fold change of 1.78. With `Cc1ccc(NC(=S)Nc2ncccc2C)c(C)c1` the fold change was 3.74 (active). Work on `Cc1cccc(NC(=O)c2cc([N+](=O)[O-])ccc2N2CCN(C)CC2)c1` yielded a fold change of 0.95. For `COc1ccc(NC(=O)c2ccc(OC)cc2)cc1`, the fold change was 4.29 (active). In the case of `COc1ccccc1NC(=S)N1CCC(NC(=O)C23CC4CC(CC(C4)C2)C3)CC1`, the fold change is reported as 0.97. For `O=C(Nc1ccc2sc3ccccc3c(=O)c2c1)c1ccccc1Cl`, the fold change was 6.23 (active). Compound `CC(=O)c1cc(C#N)c(N2CCCCC2)nc1C` has a fold change of 1.09. Compound `Cn1c(=N)n(CC(O)c2cccs2)c2ccccc21` (centres undefined) has a fold change of 1.08. In the case of `CCOC(=O)C1(Cc2cccc(OC)c2)CCN(Cc2csc(C(C)=O)c2)CC1`, the fold change is reported as 0.84. For `COc1cccc(NC(=S)N(Cc2ccc(C)cc2)Cc2ccccn2)c1`, the fold change was 1.01. Work on `CCO/C=C1\C(=O)N(c2ccc(OCC)cc2)C(=O)c2ccccc21` yielded a fold change of 1.05. Compound `CN(C)c1ccc(C2Nc3ccccc3C(=O)N2NS(=O)(=O)c2ccccc2)cc1` (centres undefined) has a fold change of 0.87. For `Nc1ccc(C(=O)NCc2ccccc2)cc1`, the fold change was 1. `COc1cccc(-c2nc(S(=O)(=O)c3ccccc3)c(N3CCOCC3)o2)c1` showed a fold change of 1.11. With `N/C(=N\OC(=O)c1ccc([N+](=O)[O-])cc1)c1ccccn1` the fold change was 5.12 (active). With `O=C(CSc1nc2ccccc2[nH]1)c1cccs1` the fold change was 3.8 (active). Work on `COc1ccc(C2=NOC3(CC(=O)N(c4ccc(C)cc4)C3=O)C2)cc1` (centres undefined) yielded a fold change of 0.77. With `COc1ccc(-c2cn3ccsc3n2)cc1` the fold change was 5.24 (active). In the case of `COc1ccc(C(=O)Nc2ccc(F)cc2F)cc1`, the fold change is reported as 3.39 (active). With `Cc1ncc(CC(=O)n2cc(C(=O)c3cc(Cl)ccc3O)cn2)s1` the fold change was 0.9. For `CCOn1c(=O)c(=O)n(O)c2ccccc21`, the fold change was 1.15. Compound `Cc1ccc(C(=O)NN(CCC#N)C2=NS(=O)(=O)c3ccccc32)cc1` has a fold change of 1.06. With `COc1ccc(-c2nn(-c3ccccc3)cc2CN2CCCO2)c(F)c1` the fold change was 1.16. With `O=C(Nc1ccc2nccnc2c1)c1ccco1` the fold change was 1.46. Compound `Cn1c(=O)n(C)c2cc(C(=O)Nc3ccc4c(c3)OCO4)ccc21` has a fold change of 1.54. In the case of `O=C(CN1CCC(O)(c2ccccc2)CC1)Nc1ccc2c(c1)OCCO2`, the fold change is reported as 0.97. With `Cc1noc(C)c1/C=N/Nc1ccc2ccccc2n1` the fold change was 4.12 (active). For `O=C(Nc1nnc(CCc2ccccc2)s1)C1CCCO1` (centres undefined), the fold change was 1.38. For `COc1cccc(C(=O)Nc2ccc(N3CCCC3)cc2)c1`, the fold change was 3.3 (active). `NS(=O)(=O)c1ccc(Nc2nc(-c3ccccc3)cs2)cc1` showed a fold change of 1.18. With `COc1cc(/C=N\Nc2ccc([N+](=O)[O-])cn2)ccc1OCC(=O)O` the fold change was 1.24. In the case of `C1=C(CCNc2ncnc3c2cnn3-c2ccccc2)CCCC1`, the fold change is reported as 4.63 (active). In the case of `Cc1cc(C(C)(C)C)cc(C)c1N`, the fold change is reported as 1.01. For `COc1ccc2oc(-c3cccc(NC(=O)CSc4ccc(Cl)cc4)c3)nc2c1`, the fold change was 5.09 (active). Work on `C=CCN(Cc1nc(-c2cc(OC)c3c(c2)OCO3)oc1C)C1CCS(=O)(=O)C1` (centres undefined) yielded a fold change of 1.14. With `Cc1ccc(Cc2nc(-c3cccc(C)c3)no2)cc1` the fold change was 1.99. `COc1cc(CN2CCNC(=O)C2CC(=O)NCCc2ncccc2C)cc(OC)c1` (centres undefined) gave a fold change of 1.05. With `C#CCSc1nnc(-c2sc3ccccc3c2Cl)o1` the fold change was 3.81 (active). `CC(C)N1CCC(NC(=O)Nc2ccccc2)CC1` gave a fold change of 1.04. For `O=C(c1cccc(C(=O)N2CCc3ccccc32)n1)N1CCc2ccccc21`, the fold change was 0.82. `NC(=O)C1CCN(Cc2nc3c(Br)cc(Br)cc3c(=O)[nH]2)CC1` showed a fold change of 1.47. In the case of `CCCCSc1nc2ccccc2[nH]1`, the fold change is reported as 2.06. Compound `O=c1nc(N/N=C/c2ccco2)cn[nH]1` has a fold change of 1.22. For `O=C(Nc1cc2ccccc2oc1=O)C1CCCCC1`, the fold change was 4.4 (active). `O=C1CC(c2ccccc2)=NN1c1ccc([N+](=O)[O-])cc1` showed a fold change of 1.27. Compound `Cc1c(NC(=O)CSc2nnnn2-c2ccc(C(=O)O)cc2)c(=O)n(-c2ccccc2)n1C` has a fold change of 1.04. `CC(C(=O)O)n1cnc2sc3c(c2c1=O)CCCC3` (centres undefined) showed a fold change of 1.12. In the case of `COc1ccc(C(=O)NCC(=O)N/N=C/c2ccc([N+](=O)[O-])s2)cc1OC`, the fold change is reported as 0.62. With `O=C(Nc1ccc2c(c1)CCC2)c1ccc(Br)s1` the fold change was 11.1 (active). Work on `Cc1cccc(-n2c(C)cc(/C=N\NC(=O)c3cccs3)c2C)c1` yielded a fold change of 0.9. For `COc1ccc(C2CC(c3cccs3)=NN2c2ccccc2)cc1` (centres undefined), the fold change was 1.15. Work on `O=C(O)/C=C/c1cn(Cc2ccccc2)nc1-c1cccs1` yielded a fold change of 1.06. Work on `Cc1cc(=O)n2[nH]c(-c3sccc3-n3c(C)ccc3C)cc2n1` yielded a fold change of 1.08. For `COc1ccc(-c2nc3cnccn3c2NC(C)(C)CC(C)(C)C)cc1O`, the fold change was 0.68. Work on `COc1cccc(OCCCN2CCCCCC2)c1` yielded a fold change of 1.08. For `c1cnc(Nc2nc(-c3ccc4ccccc4c3)cs2)nc1`, the fold change was 2.23. With `CN(C)CCOCCOc1ccc(Cl)c2ccccc12` the fold change was 0.97. `COC(=O)c1ccc(NC(=O)c2ccco2)cc1` showed a fold change of 2.51. Compound `CC(C)(c1ccccc1)c1ccc(OCCN)cc1` has a fold change of 1.16. For `CCCCOc1ccc(-c2nnc(-c3ccco3)o2)cc1`, the fold change was 3.49 (active). `CN1CCC(OC(=O)COc2ccc(Cl)cc2Cl)CC1` showed a fold change of 1.16. Work on `CN1CCN(/N=C2/C(=O)Nc3ccc([N+](=O)[O-])cc32)CC1` yielded a fold change of 1.3. `O=C(Cc1nn[nH]n1)NCCC1=CCCCC1` showed a fold change of 1.18. For `O=C(Nc1ccn(Cc2ccccc2)n1)c1cccc(F)c1`, the fold change was 6.25 (active). `O=C(Cc1c[nH]c2ccccc12)OCCOC(=O)Cc1c[nH]c2ccccc12` showed a fold change of 1.43. In the case of `CCN(CC)C(=O)c1sc2nc(-c3ccccc3)ccc2c1N`, the fold change is reported as 7.06 (active). `CCN(CC)CCNS(=O)(=O)c1ccc(/C=C/C(=O)O)cc1` gave a fold change of 1.3. For `Brc1ccc(C2CC(c3ccccc3)=Nc3ccccc3N2)cc1` (centres undefined), the fold change was 3.44 (active). For `COC(=O)c1ccc(CN2CCC(CO)(Cc3ccc(OC)cc3)CC2)cc1`, the fold change was 1.33. `O=C(c1cc(-c2ccccc2O)on1)N1CCCC1` gave a fold change of 2.02. With `CCOC(=O)C1(Cc2ccccc2C(F)(F)F)CCN(C(=O)c2cc(C)n(C)n2)CC1` the fold change was 1.81. In the case of `Cc1ccnc(N2CCCC(C(=O)Nc3cc(F)ccc3C)C2)n1` (centres undefined), the fold change is reported as 1.14. In the case of `C/C(=N\Nc1ncc(Cl)cc1Cl)c1ccc(S(=O)(=O)NCc2ccco2)cc1`, the fold change is reported as 1.29. With `CCCC(=O)Nc1cccc(-c2cn3ccsc3n2)c1` the fold change was 1.3. For `O=C(Nc1cccnc1)c1ccc2c(c1)OCO2`, the fold change was 1.47. Compound `CN(Cc1ccc2nsnc2c1)Cc1nc(Cc2cccc(F)c2)no1` has a fold change of 1.05. With `COc1c(Cl)cc(C(=O)Nc2ccc(Cl)cn2)cc1Cl` the fold change was 1.49. Work on `COc1ccc(/C=C/C(=O)Nc2ccc3c(c2)OCCO3)cc1OC` yielded a fold change of 0.68. For `Cc1ccc(C(=O)OCc2nc(N)nc(Nc3ccccc3C)n2)cc1`, the fold change was 0.92. For `Cn1nnc2cc(C(=O)NCCC3=CCCCC3)ccc21`, the fold change was 3.75 (active). For `Cc1c(Br)ccc(NC(=O)COc2ccccc2C(N)=O)c1C`, the fold change was 1.08.
